# Source: PubChem (several laboratories)
# An excerpt weighted towards active compounds, which were near 1.4% of everything screened.
# Vc quorum ag = inducers of Vibrio cholerae quorum light production without autoinducers, primary screen, BH1578 luxS cqsA deficient, single point; V. cholerae BH1578 lux reporter, luminescence, 6 h; activation, % at 18.7 µM; actives 0.16% (n = 350,000); AID 588436, 2011; in the data active = activation mostly above about 9.7%, no sharp cut-off; inconclusive = no clear call, values can overlap the other calls; inactive = mostly below about 3.7%
# PrP UTR inh = inhibition of PrP 5' UTR reporter expression. AID 488862, 2010. actives 0.35% (n = 340,000). cell-based PrP 5' UTR mRNA reporter, plate reader. inhibition, % (no concentration beside the values); in the data active = inhibition above about 52%
# PrPC surface inh = inhibitors of human cell surface prion protein PrPC, primary screen, cell-based, TR-FRET | Major prion protein (Homo sapiens), P04156 | actives 0.43% (n = 370,000) | inhibition, % at 13.8 µM | TR-FRET read-out; in the data active = inhibition above about 24%
# FadD28 FP inh = inhibitors of FadD28 bisubstrate probe binding, primary screen, biochemical, fluorescence polarization, single point; inhibition, % at 12.5 µM; actives 0.22% (n = 360,000); AID 588549, 2011; in the data active = inhibition above about 8.5%, passing the limit was not always enough; inconclusive = no clear call, values can overlap the other calls
# SSB-PriA inh = inhibitors of Klebsiella pneumoniae PriA binding to SSB C-terminal tail, primary screen, biochemical, AlphaScreen. PriA–SSB C-terminal tail interaction (Klebsiella pneumoniae). AlphaScreen SSBct-PriA binding, biotinylated peptide. inhibition, % at 33 µM. actives 0.6% (n = 430,000); in the data active = inhibition mostly above about 37%, no sharp cut-off; inactive = mostly below about 20%
# PrPC confirm = confirmation of inhibitors of cell surface human prion protein, confirmation, cell-based, TR-FRET | shares compounds with PrPC surface inh | cell surface PrPC level | inhibition, % at 13.8 µM | actives 65% (n = 1,500); in the data active = inhibition above about 25%
# LD9 tox = cytotoxicity in LD9 cells, cytotoxicity control for cell surface PrPc inhibitor project, cell-based, luminescence, high throughput; shares compounds with PrPC surface inh; luminescence viability; inhibition, % at 13.8 µM; actives 29% (n = 1,500); in the data active = inhibition above about 9.5%
# A number is an active result; – = inactive; ? = inconclusive; · = not tested or not shown.
SMILES,Vc quorum ag,PrP UTR inh,PrPC surface inh,FadD28 FP inh,SSB-PriA inh,PrPC confirm,LD9 tox
C(=NN(Cc1ccccc1)c1ccccc1)c1cccnc1,·,·,·,·,–,·,·
COC(=O)c1cc(C)sc1NC(=O)C1CC=CCC1C(=O)O (stereo unspecified),–,·,34.7,–,–,43.9,–
Cc1ccc(S(=O)(=O)N2CCCCC2)cc1NC(=O)Cn1ncc(Cl)c(Cl)c1=O,–,–,31.0,–,–,–,93.8
CCOC(=O)CSc1nc(C(C)(C)C)nc2ccccc12,–,–,32,–,–,58,–
COCCCn1c(SCc2ccc(OC)cc2)nc2cc(OC)c(OC)cc2c1=N,–,–,119,21,–,–,–
COCC(=O)NCCn1ncc2c(=O)n(Cc3ccc(Br)cc3)cnc21,·,·,·,·,–,·,·
COc1cc(CN2CCN(Cc3cccc(OC)c3OC)CC2)cc(OC)c1,–,–,28,–,–,–,–
COc1ccccc1C1(CNC(=O)N2CCNC2=O)CCOCC1,·,·,·,·,–,·,·
COC1(OC)N=C(N)C2(C#N)C(c3ccccc3)NC(C)=CC12C#N (stereo unspecified),–,–,–,–,–,·,·
CC(C)NC(=O)c1sc(=S)n2c1[nH]c(=O)c1ccc(C(=O)NCCc3ccc(Cl)cc3)cc12,–,–,–,?,–,·,·
Cc1cc(NC(=O)CSc2nccc(N3CC(C)CC(C)C3)n2)no1 (stereo unspecified),·,·,·,·,–,·,·
CCc1nonc1NC(=O)c1oc2cc(Br)ccc2c1C,–,–,28,–,–,91,–
Cc1cc(C)c2nc(SC3CCOC3=O)cc(C)c2c1 (stereo unspecified),–,–,78,–,–,87,–
O=C(c1cncc(Br)c1)N1CCC2(CC1)OCCS2,·,·,·,·,–,·,·
O=C(Cc1ccccc1)Nc1cccc(NC(=O)c2cccs2)c1,–,–,31.6,–,–,–,–
O=C(COc1ccc(Cl)cc1Cl)NCc1nn(C2CCCC2)c2c1COCC2,·,·,·,·,–,·,·
O=C(CN1C(=O)C2CCCN2c2ncc(Cl)cc21)NCc1ccc2c(c1)OCO2 (stereo unspecified),–,–,–,–,–,·,·
Cc1cccc(NS(=O)(=O)c2ccc3oc(=O)ccc3c2)c1C,–,–,37.2,–,–,–,–
Cc1nc2c(ccc3nc(NC(=O)CSCc4ccccc4)sc32)s1,·,·,·,·,–,·,·
O=S(=O)(Nc1cccc2cccnc12)c1ccc(S(=O)(=O)N2CCCC2)cc1,–,–,37.1,–,44.9,–,23.9
COc1ccc2c(CC(=O)Nc3ncc(C)s3)coc2c1,–,–,28.6,–,–,34.5,–
CC(=O)c1ccc(Nc2nc(C(N)C3CCCCC3)cs2)cc1 (stereo unspecified),–,·,29.4,–,·,39.1,–
COC(=O)Nc1ccc(S(=O)(=O)N2c3ccccc3CCC2C)cc1 (stereo unspecified),–,–,28.3,–,–,–,–
CCCCn1c(=O)[nH]c(=O)c2c1nc(Cn1ncc(Cl)c(Cl)c1=O)n2CCC,–,–,44.5,–,–,43.4,70.9
O=C(Nc1ccc2ccccc2c1)N1C[C@H]2C[C@H](C1)c1cccc(=O)n1C2,·,·,·,·,–,·,·
SMILES,Vc quorum ag,PrP UTR inh,PrPC surface inh,FadD28 FP inh,SSB-PriA inh,PrPC confirm,LD9 tox
Clc1cccc(CNc2ccn3nc(-c4ccc(OCc5ccccc5)cc4)cc3n2)c1,–,·,37,–,·,32,–
CCOc1ccc(S(=O)(=O)NCCc2ccc(N3CCCC3)cc2)cc1F,·,·,·,·,–,·,·
Fc1ccc(Nc2nc(N3CCOCC3)nc(N3CCOCC3)n2)cc1,–,–,–,–,–,·,·
Cc1[nH]n(-c2ccccc2)c(=O)c1/C=N/NC(=O)c1cccc(F)c1,–,–,52,–,·,54,23
Brc1ccc2nc(-c3ccc(CN4CCC5(CC4)CNc4ccccc45)cc3)c(-c3ccccc3)nc2c1,·,·,25.8,·,·,53.3,–
NC(=NOC(=O)c1ccccc1)c1ccccn1,·,·,·,·,–,·,·
COC(=O)c1ccc(Cn2nc(C3CC3)n(-c3ccccc3)c2=O)cc1,·,·,·,·,–,·,·
CSc1ccc([C@@H](O)CNC(=O)COc2ccc(F)cc2)cc1,·,·,·,·,–,·,·
COC(=O)CSc1nc(C(C)C)nc2ccccc12,·,–,121,–,–,123,–
O=C(Nc1ccccc1N1CCCC1)c1cc(S(=O)(=O)N2CCOCC2)ccc1Cl,–,–,–,–,–,·,·
CC(C)(C)c1csc(NC(=O)CCc2ccccc2)n1,–,–,26.3,–,–,–,–
COc1ccc(/C=N/NC(=S)Nc2ccccc2[N+](=O)[O-])cc1O,–,–,–,–,·,·,·
c1ccc(Nc2nc(NCc3ccco3)c3ccccc3n2)cc1,–,–,28,–,–,35,15
COc1cc(NC2CCCCC2O)c2nc(-c3ccc(Cl)cc3)ccc2c1 (stereo unspecified),–,–,38.8,–,–,–,–
O=C(NCC1(c2ccsc2)CCCC1)c1ccc2nsnc2c1,·,·,·,·,–,·,·
Cc1ccc2c(c1)[nH]c1c(N3CCN(Cc4ccccc4)CC3)ncnc12,–,–,29.7,–,–,–,50.2
Cc1onc(-c2ccccc2Cl)c1C(=O)NCCN1CCN(c2ccc(F)cc2)CC1,·,·,·,·,–,·,·
O=c1[nH]cnc2c1CCCC2,·,·,·,·,–,·,·
Oc1ccc(CN2CCc3ccccc3C2)c2cccnc12,–,–,27.4,–,100.9,34.6,28.1
O=C(CCc1ccccc1)Nc1cccc(NC(=O)CCc2ccccc2)c1,–,·,25.5,–,–,–,–
CCOC(=O)c1c(NC(=O)CSc2nnc(Cc3ccccc3)o2)sc(C(C)=O)c1C,–,–,26.9,–,–,–,–
CCCc1nc(SCC(=O)NC2CCCC2)c2ccccc2n1,–,–,34,·,–,43,–
CC(C)c1nc(SCC(=O)Nc2nccs2)c2ccccc2n1,–,–,51,·,–,90,–
O=C(O)c1cccc(NS(=O)(=O)c2cccc(Cl)c2)c1,·,·,·,·,–,·,·
Clc1ccc2nc(-c3ccco3)c(Cc3ccsc3)n2c1,·,·,–,–,·,·,·
SMILES,Vc quorum ag,PrP UTR inh,PrPC surface inh,FadD28 FP inh,SSB-PriA inh,PrPC confirm,LD9 tox
COc1ccc(S(=O)(=O)NCCOc2cc(C)cc(C)c2)cc1,·,·,·,·,–,·,·
Cc1c(C(=O)OCC2CCCO2)[nH]c2c1C(=O)CC(c1ccco1)C2 (stereo unspecified),–,–,·,–,–,·,·
Cn1c(SCc2ccc(Cl)cc2)nnc1-c1ccc2nonc2c1,–,–,70,–,–,–,–
O=C(CCSc1ccc(Cl)cc1)N1CCN(c2ccc(O)cc2)CC1,–,–,38.3,–,–,28.3,–
COc1cccc(C=NNc2nncc(-c3ccccc3)n2)c1,·,·,·,·,–,·,·
Cc1csc(NC(=O)CSc2sc3c(O)cc(=O)[nH]c3c2C#N)n1,–,–,26,–,–,–,–
O=C(CCS(=O)(=O)c1ccccc1)Nc1cnn(CC2COc3ccccc3O2)c1 (stereo unspecified),·,·,·,·,–,·,·
